# PubChem BioAssay (NCATS)
# Records with an inconclusive call do not appear. A call without a number means that no potency is given here. Active and inactive are the calls of the source. Calls come from the whole dose curve; as a rule, active = well fitted curve in the direction sought with a large enough effect; inconclusive = small, poorly fitted or top-dose-only effect, or another doubt; inactive = no such curve, though single readings can be large; an effect the other way counts as inactive or inconclusive. Non-standard residues stand in square brackets, D forms with d. Residues, ends and D or L forms follow the SMILES beside them. *: point of attachment. Sta = CC(C)C[C@H](N)[C@@H](O)CC(=O)O; Isovaleryl = CC(C)CC(=O)*
# How the values were obtained:
# [1] = Quantitative High-Throughput drug screen in 47 multiple myeloma cell lines against the NCATS MIPE library collection: XG6_PLB cell viability assay (AID 1919865); details: XG6 myeloma viability, CellTiter-Glo ATP luminescence, 48 h; series mostly up to 45.8 µM; note: nearly all actives have a fitted effect of over 40% in size; note: potency is the fitted concentration of half-maximal effect
# Procedure, shortened: (§1)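 ATP-based luminescence (CellTiter-Glo, 5 min RT incubation) quantified surviving cells following two days' treatment with MIPE 4.0 agents at 37 °C, 5% CO2.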
# [2] = Quantitative High-Throughput drug screen in 47 multiple myeloma cell lines against the NCATS MIPE library collection: VP6_DJ cell viability assay (AID 1919867); details: ATP luminescence, 48 h; series mostly up to 45.8 µM; note: nearly all actives have a fitted effect of over 40% in size; note: potency is the fitted concentration of half-maximal effect
# Procedure, shortened: as §1
# [3] = Quantitative High-Throughput drug screen in 47 multiple myeloma cell lines against the NCATS MIPE library collection: PE2_PLB cell viability assay (AID 1919869); details: PE2_PLB myeloma cells viability, ATP luminescence, 48 h; series mostly up to 45.8 µM; note: nearly all actives have a fitted effect of over 35% in size; note: potency is the fitted concentration of half-maximal effect
# Procedure, shortened: as §1
# [4] = Quantitative High-Throughput drug screen in 47 multiple myeloma cell lines against the NCATS MIPE library collection: RPMI8226_ATCC cell viability assay (AID 1919871); details: RPMI8226 myeloma viability, CellTiter-Glo ATP luminescence, 48 h; series mostly up to 45.8 µM; note: nearly all actives have a fitted effect of over 30% in size; note: potency is the fitted concentration of half-maximal effect
# Procedure, shortened: as §1
# [5] = Quantitative High-Throughput drug screen in 47 multiple myeloma cell lines against the NCATS MIPE library collection: OPM2_DSMZ cell viability assay (AID 1919872); details: OPM2 myeloma viability, CellTiter-Glo ATP luminescence, 48 h; series mostly up to 45.8 µM; note: nearly all actives have a fitted effect of over 30% in size; note: potency is the fitted concentration of half-maximal effect
# Procedure, shortened: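 Approved and investigational drugs from MIPE 4.0 were added by pin tool to 500 cells per well. After 48 hours at 37C, ATP-based CellTiter-Glo luminescence indicated remaining viability.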
# [6] = Quantitative High-Throughput drug screen in 47 multiple myeloma cell lines against the NCATS MIPE library collection: KMS11_JCRBsus cell viability assay (AID 1919873); details: KMS11 myeloma viability, CellTiter-Glo ATP luminescence, 48 h; series mostly up to 45.8 µM; note: nearly all actives have a fitted effect of over 50% in size
# Procedure, shortened: as §1
# [7] = Quantitative High-Throughput drug screen in 47 multiple myeloma cell lines against the NCATS MIPE library collection: KMS28BM_JCRB cell viability assay (AID 1919874); details: CellTiter-Glo ATP, 48 h; series mostly up to 45.8 µM; note: nearly all actives have a fitted effect of over 35% in size
# Procedure, shortened: as §1
# [8] = Quantitative High-Throughput drug screen in 47 multiple myeloma cell lines against the NCATS MIPE library collection: UTMC2_PLB cell viability assay (AID 1919868); details: CellTiter-Glo ATP luminescence, 48 h; series mostly up to 45.8 µM; note: nearly all actives have a fitted effect of over 55% in size; note: potency is the fitted concentration of half-maximal effect
# Procedure, shortened: as §1
# [9] = molecular target: Cytochrome P450 3A4 (Homo sapiens) (UniProt P08684); experiment: qHTS for inhibitors of CYP3A4 against the NCATS DSHEA and TCM libraries (AID 1919971); details: recombinant CYP3A4 enzyme activity, luminescence qHTS; note: potency is the fitted concentration of half-maximal effect
# Cytochrome P450 3A4 (Homo sapiens), sequence (P08684 whole entry, looked up): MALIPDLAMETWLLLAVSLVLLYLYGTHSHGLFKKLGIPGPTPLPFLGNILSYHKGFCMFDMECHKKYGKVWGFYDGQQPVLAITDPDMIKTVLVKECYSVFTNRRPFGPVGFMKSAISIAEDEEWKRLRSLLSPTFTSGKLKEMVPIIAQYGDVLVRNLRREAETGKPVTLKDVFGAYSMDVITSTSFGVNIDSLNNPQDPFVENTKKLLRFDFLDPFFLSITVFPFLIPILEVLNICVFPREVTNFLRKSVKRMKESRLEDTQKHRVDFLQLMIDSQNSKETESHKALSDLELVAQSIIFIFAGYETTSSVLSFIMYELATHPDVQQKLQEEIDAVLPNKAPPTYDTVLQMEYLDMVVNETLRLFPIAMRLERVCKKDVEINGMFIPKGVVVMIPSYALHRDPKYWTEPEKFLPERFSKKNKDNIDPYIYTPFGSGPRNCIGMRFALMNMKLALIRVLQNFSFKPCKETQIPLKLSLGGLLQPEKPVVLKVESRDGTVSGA
# Procedure, shortened: (§2)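 Substances were tested against enzyme with a pro-luciferin substrate; minus-enzyme wells served as background. After NADPH-initiated oxidation (30-45 min, RT), light was generated with P450-Glo reagent.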
# [10] = molecular target: Cytochrome P450 2D6 (Homo sapiens) (UniProt P10635); experiment: qHTS for inhibitors of CYP2D6 against the NCATS DSHEA and TCM libraries (AID 1919972); details: CYP2D6 enzymatic inhibition, luminescence qHTS; note: potency is the fitted concentration of half-maximal effect
# Cytochrome P450 2D6 (Homo sapiens), sequence (P10635 whole entry, looked up): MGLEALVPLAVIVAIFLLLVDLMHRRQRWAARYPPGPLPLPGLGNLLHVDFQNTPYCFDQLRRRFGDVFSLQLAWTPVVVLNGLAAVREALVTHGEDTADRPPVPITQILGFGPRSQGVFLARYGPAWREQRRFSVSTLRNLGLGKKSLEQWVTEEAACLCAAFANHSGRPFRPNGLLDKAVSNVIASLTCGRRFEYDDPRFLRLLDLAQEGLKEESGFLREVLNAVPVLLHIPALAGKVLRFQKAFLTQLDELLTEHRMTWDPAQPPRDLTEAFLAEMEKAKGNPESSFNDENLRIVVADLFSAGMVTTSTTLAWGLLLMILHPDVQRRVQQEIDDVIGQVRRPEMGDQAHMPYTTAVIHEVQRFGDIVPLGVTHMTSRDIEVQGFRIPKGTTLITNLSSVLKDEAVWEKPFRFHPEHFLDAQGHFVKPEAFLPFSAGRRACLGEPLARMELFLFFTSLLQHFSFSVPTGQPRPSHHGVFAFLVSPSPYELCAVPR
# Procedure, shortened: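 qHTS, concentration–response format with most substances from 19.5 nM. CYP2D6 + pro-luciferin substrate, 15 min with compound, then 1x NADPH regen, 30–45 min RT dark. Glo detection 30 min, luminescence. Quinidine control.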
# [11] = molecular target: Cytochrome P450 2C9 (Homo sapiens) (UniProt P11712); experiment: qHTS for inhibitors of CYP2C9 against the NCATS DSHEA and TCM libraries (AID 1919973); details: recombinant CYP2C9 enzyme activity, luminescence; note: potency is the fitted concentration of half-maximal effect
# Cytochrome P450 2C9 (Homo sapiens), sequence (P11712 whole entry, looked up): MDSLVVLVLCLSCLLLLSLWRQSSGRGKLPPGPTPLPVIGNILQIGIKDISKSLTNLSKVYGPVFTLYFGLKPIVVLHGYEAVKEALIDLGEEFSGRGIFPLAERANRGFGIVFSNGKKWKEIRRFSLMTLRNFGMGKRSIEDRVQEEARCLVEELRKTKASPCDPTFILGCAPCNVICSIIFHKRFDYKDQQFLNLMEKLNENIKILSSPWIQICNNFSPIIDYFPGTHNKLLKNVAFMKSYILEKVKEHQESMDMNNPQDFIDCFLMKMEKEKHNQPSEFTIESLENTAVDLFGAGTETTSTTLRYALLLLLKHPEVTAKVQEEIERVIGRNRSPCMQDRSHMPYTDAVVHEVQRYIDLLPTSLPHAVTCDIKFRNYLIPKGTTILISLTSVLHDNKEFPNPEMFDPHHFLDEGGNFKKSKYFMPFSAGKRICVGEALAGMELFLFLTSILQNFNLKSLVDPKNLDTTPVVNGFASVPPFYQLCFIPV
# Procedure, shortened: as §2
# [12] = molecular target: Cytochrome P450 2C19 (Homo sapiens) (UniProt P33261); experiment: qHTS for inhibitors of CYP2C19 against the NCATS DSHEA and TCM libraries (AID 1919974); details: CYP2C19 enzyme inhibition, luminescence qHTS;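 note: luminescence from luciferin released by CYP2C19 oxidation of a pro-luciferin substrate; potency is the fitted concentration of half-maximal effect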
# Cytochrome P450 2C19 (Homo sapiens), sequence (P33261 whole entry, looked up): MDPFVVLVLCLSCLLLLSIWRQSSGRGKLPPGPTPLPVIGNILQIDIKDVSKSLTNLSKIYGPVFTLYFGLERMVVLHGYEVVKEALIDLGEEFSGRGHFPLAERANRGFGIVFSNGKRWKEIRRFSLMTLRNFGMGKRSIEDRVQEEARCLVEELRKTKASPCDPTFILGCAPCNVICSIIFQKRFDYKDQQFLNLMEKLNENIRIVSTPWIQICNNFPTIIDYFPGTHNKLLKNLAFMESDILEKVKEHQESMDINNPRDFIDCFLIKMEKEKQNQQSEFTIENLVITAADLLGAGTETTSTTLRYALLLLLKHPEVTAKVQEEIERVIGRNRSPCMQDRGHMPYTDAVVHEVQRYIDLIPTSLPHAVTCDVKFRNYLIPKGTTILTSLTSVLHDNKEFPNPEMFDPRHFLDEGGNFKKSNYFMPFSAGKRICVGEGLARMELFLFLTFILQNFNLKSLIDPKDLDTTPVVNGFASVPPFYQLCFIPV
# Procedure, shortened: as §2
# [13] = KB-3-1 P-gp reporter qHTS against the NCATS DSHEA and TCM libraries (AID 1919975); details: KB-3-1 parental cells, CellTiter-Glo luminescence viability, 72 h; series mostly up to 26.1 µM
# Procedure, shortened: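 Parental KB-3-1 human cervical adenocarcinoma cells (500 cells/well, DMEM + 10% FBS) were treated with substances for ~72 h at 37C; viability was read by CellTiter-Glo luminescence.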
# [14] = molecular target: Cytochrome P450 1A2 (Homo sapiens) (UniProt P05177); experiment: qHTS for inhibitors of CYPIA2 against the NCATS DSHEA and TCM libraries (AID 1919976); details: recombinant CYP1A2 enzyme activity, luminescence; note: potency is the fitted concentration of half-maximal effect
# Cytochrome P450 1A2 (Homo sapiens), sequence (P05177 whole entry, looked up): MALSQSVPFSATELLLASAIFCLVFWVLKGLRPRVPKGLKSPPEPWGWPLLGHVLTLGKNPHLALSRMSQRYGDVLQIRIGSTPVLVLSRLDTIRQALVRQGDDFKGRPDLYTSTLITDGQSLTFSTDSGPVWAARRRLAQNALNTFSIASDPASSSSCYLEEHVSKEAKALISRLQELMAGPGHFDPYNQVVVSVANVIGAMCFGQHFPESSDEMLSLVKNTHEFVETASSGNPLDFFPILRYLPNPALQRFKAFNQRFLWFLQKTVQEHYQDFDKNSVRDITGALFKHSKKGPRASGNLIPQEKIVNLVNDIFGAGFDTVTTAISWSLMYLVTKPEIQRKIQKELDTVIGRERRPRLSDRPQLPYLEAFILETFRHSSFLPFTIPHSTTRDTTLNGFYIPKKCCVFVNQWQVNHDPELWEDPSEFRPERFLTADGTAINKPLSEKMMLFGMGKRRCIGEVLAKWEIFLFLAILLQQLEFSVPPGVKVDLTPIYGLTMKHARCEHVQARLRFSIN
# Procedure, shortened: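 Luminescence read-out: pro-luciferin converted to D-luciferin by CYP1A2, detected with P450-Glo reagent after 30 min RT. Enzyme plus substrate got compounds for 15 min RT; NADPH regeneration solution (final 1x) started a 30-45 min reaction, light-protected.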
# [15] = Dual reporter qHTS for agonist of Pregnane X Receptor (hPXR) against the NCATS DSHEA and TCM libraries: Fluorescence readout (AID 1920058); details: PXR dual reporter cells; series mostly up to 40 µM
# Procedure, shortened: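 Fluorescence read-out for cell viability: CellTiter-Fluor, 1 h at 37 °C, Ex/Em 405/540 nm. This followed ~24 h treatment of hPXR-Luc HepG2 cells with substances in agonist mode.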
# [16] = molecular target: Nuclear receptor subfamily 1 group I member 2 (Homo sapiens) (UniProt O75469); experiment: Dual reporter qHTS for agonist of Pregnane X Receptor (hPXR) against the NCATS DSHEA and TCM libraries: Luminescence readout (AID 1920059); details: hPXR dual reporter cells, luciferase luminescence agonist; series mostly up to 40 µM
# Nuclear receptor subfamily 1 group I member 2 (Homo sapiens), sequence (O75469 whole entry, looked up): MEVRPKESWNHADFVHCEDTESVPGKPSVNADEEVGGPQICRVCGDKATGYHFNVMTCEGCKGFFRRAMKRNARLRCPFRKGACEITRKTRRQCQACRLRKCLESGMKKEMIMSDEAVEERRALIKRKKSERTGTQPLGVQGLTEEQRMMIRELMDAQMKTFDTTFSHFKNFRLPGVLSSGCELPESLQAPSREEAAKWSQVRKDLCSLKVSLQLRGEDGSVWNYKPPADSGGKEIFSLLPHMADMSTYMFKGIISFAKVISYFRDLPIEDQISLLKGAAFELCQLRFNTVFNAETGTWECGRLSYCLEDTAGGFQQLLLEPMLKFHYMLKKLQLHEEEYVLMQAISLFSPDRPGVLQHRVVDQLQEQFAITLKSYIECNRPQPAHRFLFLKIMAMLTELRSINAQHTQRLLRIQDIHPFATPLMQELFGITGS
# Procedure, shortened: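 Luminescent PXR reporter read (ONE-Glo) after a CellTiter-Fluor viability read, following 24 h, 37C treatment of HepG2 cells stably carrying hPXR-Luc.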
# [17] = molecular target: Nuclear receptor subfamily 1 group I member 2 (Homo sapiens) (UniProt O75469); experiment: Dual reporter qHTS for antagonist of Pregnane X Receptor (hPXR) against the NCATS DSHEA and TCM libraries: Luminescence Readout (AID 1920060); details: hPXR dual reporter cells, luciferase luminescence, antagonist mode; series mostly up to 40 µM;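 note: HepG2 cells carrying hPXR luciferase reporter stimulated with rifampicin at 2 µM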
# Procedure, shortened: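 HepG2 hPXR-Luc, 2000 cells/well, charcoal-stripped FBS medium; 5 h attach; RIF 2 uM final; 24 h 37C/5% CO2; CellTiter-Fluor 1 h, fluor 405/540; ONE-Glo 30 min RT, lum.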
# [18] = Quantitative High-Throughput drug screen in 47 multiple myeloma cell lines against the NCATS MIPE library collection: XG1_PLB cell viability assay (AID 1919866); details: CellTiter-Glo ATP, 48 h; series mostly up to 45.8 µM; note: nearly all actives have a fitted effect of over 35% in size; note: potency is the fitted concentration of half-maximal effect
# Procedure, shortened: as §1
# [19] = Quantitative High-Throughput drug screen in 47 multiple myeloma cell lines against the NCATS MIPE library collection: PCM6_Riken cell viability assay (AID 1919870); details: CellTiter-Glo ATP, 48 h; series mostly up to 45.8 µM; note: nearly all actives have a fitted effect of over 30% in size; note: potency is the fitted concentration of half-maximal effect
# Procedure, shortened: as §1
structure (smiles),measurement,setting,value
c1ccc2[nH]c(-c3cscn3)nc2c1,Potency,[1],inactive
same,Potency,[2],inactive
same,Potency,[3],inactive
same,Potency,[4],inactive
same,Potency,[5],inactive
same,Potency,[6],inactive
same,Potency,[7],inactive
Cc1cc(O)c2c(c1)C(=O)c1cc(O)cc(O)c1C2=O,Potency,[2],inactive
same,Potency,[8],inactive
same,Potency,[4],23.5 µM (active)
same,Potency,[5],inactive
same,Potency,[6],inactive
same,Potency,[7],inactive
same,Potency,[9],10 µM (active)
same,Potency,[10],22.4 µM (active)
same,Potency,[11],8.91 µM (active)
same,Potency,[12],22.4 µM (active)
same,outcome,[13],inactive
same,Potency,[14],8.91 µM (active)
same,outcome,[15],inactive
same,outcome,[16],inactive
same,outcome,[17],inactive
O=c1oc2cc(O)ccc2s1,Potency,[1],inactive
same,Potency,[2],inactive
same,Potency,[8],inactive
same,Potency,[3],inactive
same,Potency,[5],inactive
same,Potency,[6],inactive
same,Potency,[7],inactive
O=P(O)(O)C(O)(Cn1ccnc1)P(=O)(O)O,Potency,[1],inactive
same,Potency,[2],6.45 µM (active)
same,Potency,[4],inactive
same,Potency,[5],inactive
same,Potency,[6],inactive
same,Potency,[7],inactive
Cc1c(OCC(F)(F)F)ccnc1CS(=O)c1nc2ccccc2[nH]1 (centres undefined),Potency,[4],inactive
same,Potency,[5],inactive
same,Potency,[7],inactive
COc1cc2c(cc1OC)C1CC(=O)C(CC(C)C)CN1CC2 (centres undefined),Potency,[1],inactive
same,Potency,[18],inactive
same,Potency,[4],5.9 µM (active)
same,Potency,[6],inactive
same,Potency,[7],inactive
CC(C)CC(=O)N[C@H](C(=O)N[C@H](C(=O)N[C@@H](CC(C)C)[C@@H](O)CC(=O)N[C@@H](C)C(=O)N[C@@H](CC(C)C)[C@@H](O)CC(=O)O)C(C)C)C(C)C (Isovaleryl-VV[Sta]A[Sta]-OH),Potency,[1],inactive
same,Potency,[3],inactive
same,Potency,[5],inactive
same,Potency,[6],inactive
same,Potency,[7],inactive
CC(C)c1ccc2oc3nc(N)c(C(=O)O)cc3c(=O)c2c1,Potency,[1],inactive
same,Potency,[19],inactive
same,Potency,[4],inactive
same,Potency,[6],inactive
same,Potency,[7],inactive
Cc1cccc(CN2CCN(C(c3ccccc3)c3ccc(Cl)cc3)CC2)c1 (centres undefined),Potency,[1],14.8 µM (active)
same,Potency,[8],20.9 µM (active)
same,Potency,[19],16.6 µM (active)
O=C(NC(Cc1cc(=O)[nH]c2ccccc12)C(=O)O)c1ccc(Cl)cc1 (centres undefined),Potency,[1],26.4 µM (active)
same,Potency,[3],inactive
same,Potency,[5],inactive
same,Potency,[6],inactive
same,Potency,[7],inactive
NC(=O)Cc1cccc(C(=O)c2ccccc2)c1N,Potency,[1],inactive
same,Potency,[18],inactive
same,Potency,[4],inactive
same,Potency,[6],inactive
same,Potency,[7],inactive
Cc1ncc([N+](=O)[O-])n1CC(C)O (centres undefined),Potency,[18],10.5 µM (active)
same,Potency,[2],18.7 µM (active)
same,Potency,[8],18.7 µM (active)
same,Potency,[5],inactive
same,Potency,[6],inactive
same,Potency,[7],inactive
Cc1ccc(C)c(OCCCC(C)(C)C(=O)O)c1,Potency,[1],9.35 µM (active)
same,Potency,[2],7.43 µM (active)
same,Potency,[19],8.33 µM (active)
same,Potency,[4],inactive
same,Potency,[5],inactive
same,Potency,[6],inactive
same,Potency,[7],inactive
Oc1ccc(-c2nc(-c3ccc(F)cc3)c(-c3ccncc3)[nH]2)cc1,Potency,[2],16.6 µM (active)
same,Potency,[4],inactive
O=C1CCc2ccc(OCCCCN3CCN(c4cccc(Cl)c4Cl)CC3)cc2N1,Potency,[18],23.5 µM (active)
same,Potency,[5],inactive
same,Potency,[7],inactive
Clc1ccc2c(N3CCN(CCCN4CCN(c5ccnc6cc(Cl)ccc56)CC4)CC3)ccnc2c1,Potency,[1],inactive
same,Potency,[8],inactive
same,Potency,[3],inactive
same,Potency,[5],inactive
same,Potency,[6],inactive
same,Potency,[7],inactive
CCCOc1ccc2nc(NC(=O)OC)[nH]c2c1,Potency,[18],inactive
same,Potency,[8],0.0209 µM (active)
same,Potency,[3],0.0469 µM (active)
same,Potency,[5],0.0105 µM (active)
